{"source": "PubChem BioAssay", "note": "Activity calls are given as the source filed them.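 Rule for the calls, unless noted: active = compounds that lower survival of HCT116 colon cancer cells in the luminescence readout, no numeric limit stated; inactive = the rest.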"}
{"assay": "inhibition of endothelial tube formation, primary screen, imaging, VEGF stimulated, CD31 staining, tube area, NPC library (AID 1117340;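 active = compound that reduces growth-factor-driven endothelial tube area in a mixed cell culture, no cutoff stated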)", "conditions": "VEGF-stimulated ADSC/ECFC co-culture, at 10 µM, hits give high values"}
{"compound": "CC(C)(C)c1ccc(C(O)CCCN2CCC(C(O)(c3ccccc3)c3ccccc3)CC2)cc1", "note": "(stereo not given)", "tube area decrease": "98.4% (active)"}
{"compound": "O=C(NCC1CCCCN1)c1cc(OCC(F)(F)F)ccc1OCC(F)(F)F", "note": "(stereo not given)", "tube area decrease": "-3.2% (inactive)"}
{"compound": "O=C(O)COCCN1CCN(C(c2ccccc2)c2ccc(Cl)cc2)CC1", "note": "(stereo not given)", "tube area decrease": "2.5% (inactive)"}
{"compound": "CC(C)c1c(C(=O)Nc2ccccc2)c(-c2ccccc2)c(-c2ccc(F)cc2)n1CC[C@@H](O)C[C@@H](O)CC(=O)O", "tube area decrease": "67.8% (active)"}
{"compound": "Cc1ccc(/C(=C\\CN2CCCC2)c2ccccn2)cc1", "tube area decrease": "-2.9% (inactive)"}
{"compound": "CC(C)(C)CC(C)(C)c1ccc(OCCOCC[N+](C)(C)Cc2ccccc2)cc1", "tube area decrease": "110% (active)"}
{"compound": "Clc1ccccc1CN1CCc2sccc2C1", "tube area decrease": "5.4% (inactive)"}
{"compound": "C[N+]1(C)CCC(OC(=O)C(O)(c2ccccc2)C2CCCC2)C1", "note": "(stereo not given)", "tube area decrease": "-0.8% (inactive)"}
{"compound": "CN1[C@@H]2CC(OC(=O)[C@H](CO)c3ccccc3)C[C@H]1[C@@H]1O[C@@H]12", "note": "(stereo not given in full)", "tube area decrease": "-4.7% (inactive)"}
{"compound": "CC(C)(C(=O)O)c1ccc(C(O)CCCN2CCC(C(O)(c3ccccc3)c3ccccc3)CC2)cc1", "note": "(stereo not given)", "tube area decrease": "-20.5% (inactive)"}
{"compound": "CC(C)n1c(/C=C/[C@@H](O)C[C@@H](O)CC(=O)O)c(-c2ccc(F)cc2)c2ccccc21", "tube area decrease": "100% (active)"}
{"compound": "CN(C)C(=N)N=C(N)N", "tube area decrease": "-11.5% (inactive)"}
{"compound": "O=C(O)c1cn(C2CC2)c2cc(N3CCNCC3)c(F)cc2c1=O", "tube area decrease": "-29.4% (inactive)"}
{"compound": "COc1ccc(-c2nc3ccc(C4=NNC(=O)CC4C)cc3[nH]2)cc1", "note": "(stereo not given)", "tube area decrease": "80.8% (active)"}
{"compound": "O=S(=O)(c1cccc2cnccc12)N1CCCNCC1", "tube area decrease": "-19.8% (inactive)"}
{"compound": "CS(=O)(=O)c1ccc([C@@H](O)[C@@H](CF)NC(=O)C(Cl)Cl)cc1", "tube area decrease": "10.2% (inactive)"}
{"compound": "C[C@@H](O[C@H]1OCCN(Cc2n[nH]c(=O)[nH]2)[C@H]1c1ccc(F)cc1)c1cc(C(F)(F)F)cc(C(F)(F)F)c1", "tube area decrease": "108% (active)"}
{"compound": "NCCCC(O)(P(=O)(O)O)P(=O)(O)O", "tube area decrease": "-27.4% (inactive)"}
{"compound": "CC1(C)[C@H](C(=O)O)N2C(=O)C[C@H]2S1(=O)=O", "tube area decrease": "-3.3% (inactive)"}
{"compound": "O=C(O)CCn1c2c(c3ccccc31)C[C@H](NS(=O)(=O)c1ccc(F)cc1)CC2", "tube area decrease": "-6.1% (inactive)"}
{"assay": "glucagon-like peptide 1 release enhancers, primary assay, NCI-H716 cell line, NPC library (AID 1117341;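 active = compound raises GLP1 secretion from the human gut endocrine cells, with no numeric limit stated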; note: reference of the scale not given here)", "conditions": "NCI-H716 cells, at 10 µM, hits give high values"}
{"compound": "CC(C)(C)c1ccc(C(O)CCCN2CCC(C(O)(c3ccccc3)c3ccccc3)CC2)cc1", "note": "(stereo not given)", "GLP1 secretion stimulation": "70% (active)"}
{"compound": "O=C(NCC1CCCCN1)c1cc(OCC(F)(F)F)ccc1OCC(F)(F)F", "note": "(stereo not given)", "GLP1 secretion stimulation": "1.7% (inactive)"}
{"compound": "O=C(O)COCCN1CCN(C(c2ccccc2)c2ccc(Cl)cc2)CC1", "note": "(stereo not given)", "GLP1 secretion stimulation": "1.4% (inactive)"}
{"compound": "CC(C)c1c(C(=O)Nc2ccccc2)c(-c2ccccc2)c(-c2ccc(F)cc2)n1CC[C@@H](O)C[C@@H](O)CC(=O)O", "GLP1 secretion stimulation": "5.8% (inactive)"}
{"compound": "Cc1ccc(/C(=C\\CN2CCCC2)c2ccccn2)cc1", "GLP1 secretion stimulation": "-2.1% (inactive)"}
{"compound": "CC(C)(C)CC(C)(C)c1ccc(OCCOCC[N+](C)(C)Cc2ccccc2)cc1", "GLP1 secretion stimulation": "89.6% (active)"}
{"compound": "Clc1ccccc1CN1CCc2sccc2C1", "GLP1 secretion stimulation": "-2.6% (inactive)"}
{"compound": "C[N+]1(C)CCC(OC(=O)C(O)(c2ccccc2)C2CCCC2)C1", "note": "(stereo not given)", "GLP1 secretion stimulation": "-0.5% (inactive)"}
{"compound": "CN1[C@@H]2CC(OC(=O)[C@H](CO)c3ccccc3)C[C@H]1[C@@H]1O[C@@H]12", "note": "(stereo not given in full)", "GLP1 secretion stimulation": "2.4% (inactive)"}
{"compound": "CC(C)(C(=O)O)c1ccc(C(O)CCCN2CCC(C(O)(c3ccccc3)c3ccccc3)CC2)cc1", "note": "(stereo not given)", "GLP1 secretion stimulation": "-2.2% (inactive)"}
{"compound": "CC(C)n1c(/C=C/[C@@H](O)C[C@@H](O)CC(=O)O)c(-c2ccc(F)cc2)c2ccccc21", "GLP1 secretion stimulation": "1.4% (inactive)"}
{"compound": "CN(C)C(=N)N=C(N)N", "GLP1 secretion stimulation": "3.1% (inactive)"}
{"compound": "O=C(O)c1cn(C2CC2)c2cc(N3CCNCC3)c(F)cc2c1=O", "GLP1 secretion stimulation": "1.9% (inactive)"}
{"compound": "COc1ccc(-c2nc3ccc(C4=NNC(=O)CC4C)cc3[nH]2)cc1", "note": "(stereo not given)", "GLP1 secretion stimulation": "6.8% (inactive)"}
{"compound": "O=S(=O)(c1cccc2cnccc12)N1CCCNCC1", "GLP1 secretion stimulation": "-2.6% (inactive)"}
{"compound": "CS(=O)(=O)c1ccc([C@@H](O)[C@@H](CF)NC(=O)C(Cl)Cl)cc1", "GLP1 secretion stimulation": "0.9% (inactive)"}
{"compound": "C[C@@H](O[C@H]1OCCN(Cc2n[nH]c(=O)[nH]2)[C@H]1c1ccc(F)cc1)c1cc(C(F)(F)F)cc(C(F)(F)F)c1", "GLP1 secretion stimulation": "-2.9% (inactive)"}
{"compound": "NCCCC(O)(P(=O)(O)O)P(=O)(O)O", "GLP1 secretion stimulation": "1.2% (inactive)"}
{"compound": "CC1(C)[C@H](C(=O)O)N2C(=O)C[C@H]2S1(=O)=O", "GLP1 secretion stimulation": "-0.3% (inactive)"}
{"compound": "O=C(O)CCn1c2c(c3ccccc31)C[C@H](NS(=O)(=O)c1ccc(F)cc1)CC2", "GLP1 secretion stimulation": "-0.3% (inactive)"}
{"assay": "HCT116 colon cancer cell growth inhibition, primary screen, CellTiter-Glo luminescence, NPC library (AID 1117342)", "conditions": "at 20 µM (top of the series)"}
{"compound": "CC(C)(C)c1ccc(C(O)CCCN2CCC(C(O)(c3ccccc3)c3ccccc3)CC2)cc1", "note": "(stereo not given)", "inhibition of viability": "102% (active)"}
{"compound": "O=C(NCC1CCCCN1)c1cc(OCC(F)(F)F)ccc1OCC(F)(F)F", "note": "(stereo not given)", "inhibition of viability": "21.7% (inactive)"}
{"compound": "O=C(O)COCCN1CCN(C(c2ccccc2)c2ccc(Cl)cc2)CC1", "note": "(stereo not given)", "inhibition of viability": "11.2% (inactive)"}
{"compound": "CC(C)c1c(C(=O)Nc2ccccc2)c(-c2ccccc2)c(-c2ccc(F)cc2)n1CC[C@@H](O)C[C@@H](O)CC(=O)O", "inhibition of viability": "81.6% (active)"}
{"compound": "Cc1ccc(/C(=C\\CN2CCCC2)c2ccccn2)cc1", "inhibition of viability": "-50.9% (inactive)"}
{"compound": "CC(C)(C)CC(C)(C)c1ccc(OCCOCC[N+](C)(C)Cc2ccccc2)cc1", "inhibition of viability": "103% (active)"}
{"compound": "Clc1ccccc1CN1CCc2sccc2C1", "inhibition of viability": "3.9% (inactive)"}
{"compound": "C[N+]1(C)CCC(OC(=O)C(O)(c2ccccc2)C2CCCC2)C1", "note": "(stereo not given)", "inhibition of viability": "11.3% (inactive)"}
{"compound": "CN1[C@@H]2CC(OC(=O)[C@H](CO)c3ccccc3)C[C@H]1[C@@H]1O[C@@H]12", "note": "(stereo not given in full)", "inhibition of viability": "-0.5% (inactive)"}
{"compound": "CC(C)(C(=O)O)c1ccc(C(O)CCCN2CCC(C(O)(c3ccccc3)c3ccccc3)CC2)cc1", "note": "(stereo not given)", "inhibition of viability": "-3.77% (inactive)"}
{"compound": "CC(C)n1c(/C=C/[C@@H](O)C[C@@H](O)CC(=O)O)c(-c2ccc(F)cc2)c2ccccc21", "inhibition of viability": "88.8% (active)"}
{"compound": "CN(C)C(=N)N=C(N)N", "inhibition of viability": "-25.7% (inactive)"}
{"compound": "O=C(O)c1cn(C2CC2)c2cc(N3CCNCC3)c(F)cc2c1=O", "inhibition of viability": "8.6% (inactive)"}
{"compound": "COc1ccc(-c2nc3ccc(C4=NNC(=O)CC4C)cc3[nH]2)cc1", "note": "(stereo not given)", "inhibition of viability": "61.7% (active)"}
{"compound": "O=S(=O)(c1cccc2cnccc12)N1CCCNCC1", "inhibition of viability": "24.3% (inactive)"}
{"compound": "CS(=O)(=O)c1ccc([C@@H](O)[C@@H](CF)NC(=O)C(Cl)Cl)cc1", "inhibition of viability": "14.2% (inactive)"}
{"compound": "C[C@@H](O[C@H]1OCCN(Cc2n[nH]c(=O)[nH]2)[C@H]1c1ccc(F)cc1)c1cc(C(F)(F)F)cc(C(F)(F)F)c1", "inhibition of viability": "97.5% (active)"}
{"compound": "NCCCC(O)(P(=O)(O)O)P(=O)(O)O", "inhibition of viability": "1.17% (inactive)"}
{"compound": "CC1(C)[C@H](C(=O)O)N2C(=O)C[C@H]2S1(=O)=O", "inhibition of viability": "-13.6% (inactive)"}
{"compound": "O=C(O)CCn1c2c(c3ccccc31)C[C@H](NS(=O)(=O)c1ccc(F)cc1)CC2", "inhibition of viability": "5.1% (inactive)"}
